ABCB6 inh 2 – ABCB6 transporter inhibitors, primary screen, K562-ABCB6 cells, flow cytometry, MLPCN library | K562-ABCB6 porphyrin accumulation, 1 h; stronger effect = lower value | fluorescence ratio to DMSO, % at 10 µM | 0.19% of 360,000 active | AID 602162, 2011;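 active = fluorescence ratio to DMSO below 75%, the collection mean minus 3 SD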;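 note: signal is porphyrin accumulated inside mitochondria; 100% equals median channel fluorescence of DMSO control wells; lower ratio means ABCB6 inhibition with less porphyrin fluorescence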
Myeloid diff MLP – induction of myeloid progenitor differentiation, primary screen, cell-based, flow cytometry, MLPCN library | ER-HoxA9 myeloid progenitors, lysozyme-GFP differentiation | calls only at 10 µM | 1% of 360,000 active;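 active = normalized GFP-positive differentiation at or above the plate's own cutoff, the solvent-only control mean plus 3 SD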;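 note: cells exposed to compound for four days before flow analysis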
Cardio protect – cardioprotection against H2O2-induced cell death, primary screen, uHTS, H9c2 cells, ATPLite luminescence; H9c2 cardiomyocytes, H2O2 injury protection, 2 h; protection from H2O2 cell death, % at 20 µM; 0.63% of 360,000 active;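 active = compounds giving at least 50% protection of heart cells from peroxide-induced death in the single-dose screen, raw or plate-pattern-corrected value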;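 note: 0% = DMSO wells with peroxide and 100% = DMSO wells without peroxide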
iPSC survival up – enhancers of single-cell hiPSC survival, primary screen, ATPlite luminescence; AID 602274, 2012; survival enhancement, % at 20 µM; 0.044% of 360,000 active; 100% = ROCK inhibitor wells, 0% = DMSO; in the data active = survival enhancement above about 18%;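 note: cells exposed to compounds for 16 hours before the ATP read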
beta cell repl – inducers of MIN6 beta-cell proliferation, primary screen, ATP luminescence, uHTS; MIN6 cells proliferation, ATPlite luminescence, 48 h; cells starved in 0.2% serum; 100% = growth in 10% serum; proliferation, % at 10 µM; 0.29% of 330,000 active;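 active = compounds whose signal lies at least 3.5 SD above the mean of all wells on their plate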;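 note: 0% = DMSO-treated cells in low-serum medium and 100% = 10% serum control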
An asterisk follows results filed as active; i = inactive; ? = inconclusive; nt = not tested or not shown; + = active, no number. A selection: hits, their analogues and other compounds. The true share with any hit is near 2.2%.

SMILES	ABCB6 inh 2	Myeloid diff MLP	Cardio protect	iPSC survival up	beta cell repl
CCOCC(=O)N1CCCC(C(=O)OCC)C1 (centres undefined)	95	i	-1	1	-2
Cc1cccc(OCCn2c(=O)oc3ccc(C)cc32)c1	95	i	-3	0	-2
Cc1ccc(C(=O)NNC(=O)CSc2nnc3c(n2)[nH]c2ccc(F)cc23)cc1	97	i	-2	1	-6
CCN1CCN(CC(O)COCc2cc(OC)c(OC)c(OC)c2)CC1 (centres undefined)	101	i	0	-3	-1
O=C(O)c1ccccc1NS(=O)(=O)c1cccc(-n2sc3ccccc3c2=O)c1	100	i	64*	0	-3
CC(=O)Nc1ccc(NC(=O)CSc2nc3c([nH]c4ccccc43)c(=O)n2-c2ccccc2F)cc1	90	i	6	0	-7
O=C(NCc1ccccc1Cl)c1cccc(OC2CCN(C(=O)C3CC3)CC2)c1	89	i	-4	0	-2
CCOC(=O)c1ccccc1Nc1cn(C(C)=O)c2ccccc12	101	+	-14	0	-2
N#Cc1c(-c2cccs2)cc(-c2cccnc2)nc1N	95	i	73*	1	0
CC(Oc1ccccc1)C(=O)NNC(=O)c1ccccn1 (centres undefined)	101	i	35	-2	-1
COc1ccc(-c2cc(=O)oc3cc(OC(=O)C4CCCCC4)ccc23)cc1	102	i	52*	-1	3
O=C(/C=C\c1cn(-c2ccccc2)nc1-c1ccc2c(c1)OCCO2)N1CCOCC1	96	i	60*	-1	2
COc1cc(/C=C2\C(=N)N3N=C(C)SC3=NC2=O)cc(Cl)c1OCCOc1ccc(NC(C)=O)cc1	96	i	-6	2	-5
CCc1c(C)nc(Nc2nc(C)c3cc(OC)ccc3n2)[nH]c1=O	90	i	20	-1	1
Cc1nc2ccccc2nc1SCC(=O)N1CCC(C)CC1	96	i	-7	0	-3
CCOC(=O)C1=C(COC(=O)/C=C/c2ccccc2Cl)NC(=O)NC1C (centres undefined)	99	i	20	0	-4
Clc1ccc(-c2nn3c(C4COc5ccccc5O4)nnc3s2)cc1 (centres undefined)	92	i	7	-2	-4
Cc1ccc(C2C3CN(C(C)C)CC=C3C(C#N)=C(N)C2(C#N)C#N)cc1 (centres undefined)	163	+	24	-3	4
C#Cc1ccc([C@@H]2C=C(C(=O)N3CCOCC3)O[C@H](OCCCCO)C2)cc1	96	+	2	1	-1
CCOC(=O)C1CCN(C(c2cc3c(C)ccc(C)c3[nH]c2=O)c2nnnn2C2CCCCC2)CC1 (centres undefined)	98	?	57*	8	-2
Cc1ccc(NC(=O)CCc2nc3ccccc3c(=O)[nH]2)cc1S(=O)(=O)N1CCOCC1	99	i	86*	0	0
Cn1nc(C(=O)NNC(=O)CCc2ccccc2Cl)c2ccccc2c1=O	99	+	2	0	0
Cc1ccc(C)c(NC(=O)C2(C)CCN2C(C)C)c1 (centres undefined)	101	i	5	-3	nt
Cc1ccc(N=Nc2ccc(O)c(/C=N\NC(=O)c3ccc(N)cc3)c2)cc1C	97	i	56*	-1	-5
O=C(CCn1ccc2cc(S(=O)(=O)N3CCCC3)ccc21)NCCc1ccccc1	167	+	11	0	-1
Cc1cnc(C(=O)N2CCc3c([nH]c4ccccc34)C2c2ccc(F)cc2)cn1 (centres undefined)	107	i	1	-1	-2
N#Cc1c(N)n(CCNC(=O)c2cccs2)c2nc3ccccc3nc12	118	+	12	1	-1

Source: PubChem BioAssay (several laboratories)
